The AC50 is the concentration at which the activity in the assay is half-maximal.

Screen size: about 16,000 compounds; about 5,100 (32%) were called active. About 25% were inconclusive and are not listed. Calls come from the whole dose curve; as a rule, active = well fitted curve in the direction sought with a large enough effect; inconclusive = small, poorly fitted or top-dose-only effect, or effect the other way; inactive = no such curve, though single readings can be large or run the other way. Some of the results follow.
% is set by controls: 0 for no effect and ±100 for the full control effect.

The target in the assay is Cytochrome P450 3A4 (Homo sapiens) (UniProt P08684). Nature of the assay: Cytochrome panel assay with activity outcomes. The note with it: recombinant CYP, pro-luciferin dealkylation, luminescence, p450-cyp3a4; series mostly up to 57.1 µM; activity, negative = inhibition: at the top concentration.
Chain of Cytochrome P450 3A4 (Homo sapiens) (P08684 whole entry, looked up): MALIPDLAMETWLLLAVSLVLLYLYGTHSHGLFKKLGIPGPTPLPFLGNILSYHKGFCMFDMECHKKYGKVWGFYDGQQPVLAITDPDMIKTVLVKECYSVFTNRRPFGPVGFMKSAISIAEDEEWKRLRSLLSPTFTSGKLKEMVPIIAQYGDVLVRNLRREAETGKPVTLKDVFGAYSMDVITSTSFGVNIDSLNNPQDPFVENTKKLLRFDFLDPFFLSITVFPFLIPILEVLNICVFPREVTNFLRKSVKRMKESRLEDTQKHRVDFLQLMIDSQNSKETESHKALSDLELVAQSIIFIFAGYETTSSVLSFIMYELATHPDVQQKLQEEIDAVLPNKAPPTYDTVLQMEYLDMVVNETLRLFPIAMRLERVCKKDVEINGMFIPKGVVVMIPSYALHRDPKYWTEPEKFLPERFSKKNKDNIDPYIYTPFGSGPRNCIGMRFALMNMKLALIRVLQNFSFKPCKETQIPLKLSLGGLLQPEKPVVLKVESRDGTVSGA
Regarding `CC(C)(C)c1ccccc1OCCN1CCCC1`, the “activity, negative = inhibition” value was -16.4% (inactive).

For the molecule `CCC(=O)Nc1ccc(C(=O)CSc2nnc(-c3ccc(O)cc3)n2CC2CCCO2)cc1OC` (stereo not given), the AC50 is 14.1 µM (active).

Turning to `CO[C@H]1COC(=O)CCC[C@H](C)[C@@H](OC)COC(=O)C/C=C\[C@@H]1C`, the activity, negative = inhibition is -19.5% [at 11.4 µM] (inactive).

For the molecule `COc1cccc(C=NC=Nc2cccc(OC)c2)c1`, the AC50 was 20 µM (active).

Consider `CO[C@H]1COC(=O)C/C=C\[C@@H](C)COC(=O)[C@H]2CCCN2C(=O)C/C=C\[C@H]1C`, for which the “activity, negative = inhibition” value was -22.4% [at 11.4 µM] (inactive).

For the molecule `Cn1c(=S)c2[nH]c(SCCN3CCCC3)nc2n(C)c1=O`, the activity, negative = inhibition is -16% [at 11.4 µM] (inactive).

With `CC(C)(C(=O)c1cccnc1)c1cccnc1`, the AC50 was 1.26 µM (active).

Turning to `CS(=O)(=O)N1CCC2(CC1)CN(c1cccc(-c3ccccc3)c1)C2`, the “activity, negative = inhibition” value was -29.8% (inactive).

On to `COc1ccccc1Nc1nc(-c2sc(NC(=O)c3ccc([N+](=O)[O-])cc3)nc2C)cs1`, for which the AC50 was 8.91 µM (active).

In the case of `CN1CCc2cc(NC(=O)Nc3cccnc3)ccc21`, the AC50 was 12.6 µM (active).

`COc1ccc(NC(=O)N2CCC3(CC2)CCN(S(C)(=O)=O)CC3)cc1`: the “activity, negative = inhibition” value was -21.9% (inactive).

In the case of `COC(=O)c1sccc1NC(=O)CSc1ccccc1NS(=O)(=O)c1ccc(Cl)cc1`, the AC50 is 3.55 µM (active).

With `CC(C)NC[C@@H](O)COc1ccccc1-n1cccc1`, the “activity, negative = inhibition” value was -14.7% (inactive).

On to `Cc1noc(C)c1C(=O)N1CCC2(CCN(Cc3cc(C(F)(F)F)cc(C(F)(F)F)c3)CC2)CC1`, for which the “activity, negative = inhibition” value was -11.6% (inactive).

Turning to `O=C(c1ccccc1)c1nc2ccccc2n(CCCn2c(=O)c(C(=O)c3ccccc3)nc3ccccc32)c1=O`, the AC50 was 1.41 µM (active).

Take `Cc1ccc(NC(=O)/C(=C\c2cccc([N+](=O)[O-])c2)NC(=O)c2cccs2)cc1`: the concentration at half-maximal activity (AC50) is 0.398 µM (active).

On to `C[n+]1cn(CC(O)COCc2ccccc2)c2ccccc21` (stereo not given), for which the “activity, negative = inhibition” value was -0.486% (inactive).

Consider `COCCNC(=O)[C@H](C)[C@@H]1C[C@@]1(C)[C@@H](NC(=O)OCc1ccccc1)c1ccccc1`, for which the AC50 is 7.94 µM (active).

With `CCC(C)[C@H](NC(=O)NC1CCN(Cc2ccccc2)CC1)C(=O)OC` (stereo not given in full), the “activity, negative = inhibition” value is 6.5% (inactive).

Turning to `Cc1cc(C(=O)OC2CCOC2=O)c2ccccc2n1` (stereo not given), the activity, negative = inhibition is -7.34% [at 11.4 µM] (inactive).

Turning to `CC(C)c1ccc(/C=C2\C=C(c3ccc4ccccc4c3)OC2=O)cc1`, the activity, negative = inhibition was -9.49% [at 11.4 µM] (inactive).

Turning to `CCNc1ncc2nc(-c3ccc(F)cc3)c(=O)n(-c3ccccc3)c2n1`, the “activity, negative = inhibition” value is -12.8% (inactive).

For `O=C(c1ccccc1)[C@@H]1O[C@H]1c1ccc(-c2ccccc2)cc1`, the “activity, negative = inhibition” value is -23.2% (inactive).

In the case of `COc1cc2c3cc1Oc1cc(ccc1O)C[C@@H]1c4c(cc(OC)c(O)c4Oc4ccc(cc4)C[C@H]3[N+](C)(C)CC2)CC[N+]1(C)C`, the activity, negative = inhibition was 0.655% [at 11.4 µM] (inactive).

`Cc1ccc(C2=NN(S(C)(=O)=O)C(c3cccs3)C2)cc1` (stereo not given): the activity, negative = inhibition was -2.01% [at 2.29 µM] (inactive).

Regarding `CCOc1ccc(N2CC(C(=O)NCc3cccc(C)c3)CC2=O)cc1` (stereo not given), the AC50 is 7.94 µM (active).

For `O=C(/C=C\NCC(=O)c1ccccc1)c1ccc(F)cc1`, the AC50 is 14.1 µM (active).

For `CC(C)=CC(=O)OCC(=O)Nc1ncc(Cl)c(C)c1Cl`, the “activity, negative = inhibition” value is -10.4% (inactive).

Turning to `Nc1cc2c(nc3c4ccccc4c(N)cc3[n+]2-c2cccc3ccccc23)c2ccccc12` (tested in a mixture with another compound), the activity, negative = inhibition was -29.5% [at 11.4 µM] (inactive).

As to `C#CCCCCCCCCCCCCCCCC(=O)O`, the “activity, negative = inhibition” value was -17.5% (inactive).

For `COC(=O)Nc1nc2ccc(C(=O)c3ccccc3)cc2[nH]1`, the activity, negative = inhibition is -1.41% [at 25.6 µM] (inactive).

As to `COc1ccccc1CNc1ccnc(-c2cccc(C#N)c2)n1`, the AC50 was 3.98 µM (active).

For `Fc1ccc(Nc2ccnc(-c3ccoc3)n2)cc1`, the concentration at half-maximal activity (AC50) is 7.94 µM (active).

As to `CS(=O)(=O)Nc1cccc(-c2nc(Nc3ccncc3)c3ccccc3n2)c1`, the AC50 is 3.98 µM (active).

As for `C=CCNc1nc(Cl)nc(Nc2ccc(OC)cc2)n1`, the AC50 is 14.1 µM (active).

On to `CNC(=S)Nc1ccc(Nc2ccccc2)cc1`, for which the “activity, negative = inhibition” value was -26% (inactive).

For `COc1ccc(C(=O)N2CCC3(CCN(C(=O)Nc4cccc(F)c4)CC3)CC2)cc1`, the “activity, negative = inhibition” value is -6.15% (inactive).

For the molecule `C[C@H]1COC(=O)[C@H]2CCCN2C(=O)[C@@H](C)COC(=O)[C@H](Cc2ccccc2)NC1=O`, the activity, negative = inhibition was -25.7% [at 11.4 µM] (inactive).

As to `c1ncc(-c2ccoc2)c(NC2CC2)n1`, the AC50 is 7.94 µM (active).

For the molecule `COc1ccc2c(c1)C(=NN)c1cc(OC)ccc1-2`, the concentration at half-maximal activity (AC50) was 20 µM (active).

Turning to `CN(C)/C=N/c1ncc(C(=O)c2ccc3ccccc3c2)s1`, the “activity, negative = inhibition” value is -17% (inactive).

`Cc1ccc(C)c(CN2C(=O)C3CCCN3c3ccc(S(=O)(=O)N4CCOCC4)cc32)c1` (stereo not given): the concentration at half-maximal activity (AC50) is 11.2 µM (active).

Regarding `CC(C)NC(=O)N1CCN(c2ccncc2S(=O)(=O)N2CCOCC2)CC1`, the activity, negative = inhibition was -21.8% [at 2.29 µM] (inactive).

As for `CC(C)Oc1ccc2c(=O)c3cc(C(=O)O)ccc3oc2c1`, the “activity, negative = inhibition” value is -21.8% (inactive).

Regarding `COc1ccc(Oc2ncc3nc(-c4cccs4)c(=O)n(C)c3n2)cc1`, the concentration at half-maximal activity (AC50) is 3.98 µM (active).

In the case of `COCC(=O)Nc1ccc(-c2cn3cccnc3n2)cc1`, the “activity, negative = inhibition” value is -9.62% (inactive).

As to `COc1ccc(CCN2C(=NC(=O)CCC(=O)O)SC3CS(=O)(=O)CC32)cc1` (stereo not given), the “activity, negative = inhibition” value is 8.98% (inactive).

Regarding `COc1ccc(C2c3c(ncn(CCN4CCOCC4)c3=N)Oc3ccc4ccccc4c32)cc1OC` (stereo not given), the AC50 is 3.16 µM (active).

In the case of `O=C(O)c1ccc(CSc2nc3ccccc3o2)cc1`, the “activity, negative = inhibition” value is 23.1% (inactive).

With `CC(/C=N/n1c(-c2cccnc2)n[nH]c1=S)=C\c1ccccc1`, the AC50 was 2 µM (active).

Take `NC(=S)c1ccc[n+]([C@@H]2O[C@@H](COP(=O)([O-])OP(=O)(O)OC[C@@H]3O[C@@H](n4cnc5c(N)ncnc54)[C@@H](OP(=O)(O)O)[C@H]3O)[C@@H](O)[C@H]2O)c1`: the AC50 was 12.6 µM (active).

Turning to `CN(C)N1C(N)=C(C#N)C(c2cccnc2)C2=C1CC(C)(C)CC2=O` (stereo not given), the concentration at half-maximal activity (AC50) was 2.24 µM (active).

Turning to `CCOc1ccc(/C=C2\C(=O)c3ccccc3OC2c2ccccc2)cc1` (stereo not given), the “activity, negative = inhibition” value is 17.9% (inactive).

As for `Cc1sc(=NC(=O)c2ccco2)n(C)c1-c1ccc(F)cc1`, the “activity, negative = inhibition” value was 25.2% (inactive).

Take `O=C(O)/C=C\C(=O)Nc1ncn[nH]1`: the activity, negative = inhibition is -3.91% [at 11.4 µM] (inactive).

`O=C(NCC1CCC(C(=O)O)CC1)OCc1ccccc1` (stereo not given): the “activity, negative = inhibition” value was -20.2% (inactive).

For `CN1CCN(c2ccnc(-c3ccoc3)n2)CC1`, the “activity, negative = inhibition” value was -2.76% (inactive).

Regarding `CCn1nccc1C(=O)Nc1nc2ccccc2n1CCN1CCCCC1`, the “activity, negative = inhibition” value is -23.3% (inactive).

As to `N#Cc1cccc(-c2cncnc2NCc2cccnc2)c1`, the AC50 was 1.26 µM (active).

For the molecule `COCCn1c(=O)c(-c2cccc(C#N)c2)nc2cnc(N3CCN(C)CC3)nc21`, the “activity, negative = inhibition” value is 10.2% (inactive).

In the case of `Cc1cc(NC(=O)NC(=O)c2ccc(F)cc2F)n[nH]1`, the “activity, negative = inhibition” value was -13.2% (inactive).

As for `CCC(=O)OCN1C(=O)C=CC1=O`, the activity, negative = inhibition is 2.64% [at 11.4 µM] (inactive).

With `NC(=S)N/N=C/c1ccccc1OCc1cccc(Cl)c1`, the activity, negative = inhibition was -18.2% [at 2.29 µM] (inactive).

Regarding `CC(C)(C)NC(=O)Cn1nnc(-c2ccccc2NC(=O)c2cnccn2)n1`, the AC50 was 3.98 µM (active).

For `Cn1c(SCC(=O)N2CCN(S(=O)(=O)c3ccccc3)CC2)nc2ccccc21`, the half-maximal activity concentration (AC50) is 12.6 µM (active).

(Values after PubChem BioAssay AID1851 (National Center for Advancing Translational Sciences (NCATS), 2009).)
